Laboratory results published in the antibiotic and cytotoxicity screens of Wong et al. (2023).
About 1,500 (3.8%) of roughly 39,000 compounds were called active. Many of the other results were omitted from the sample, so actives are more common in it than they were.

Tested on: HSkMC (human skeletal muscle cells)
Test: cytotoxicity call (relative viability < 0.9)
Conditions: 10 µM

SMILES	cytotoxicity call
Cc1ccc(S(=O)(=O)N(C)C[C@@H]2Oc3ccc(NC(=O)Nc4ccc(C(F)(F)F)cc4)cc3C(=O)N([C@@H](C)CO)C[C@@H]2C)cc1	inactive
C[C@@H]1CN([C@@H](C)CO)C(=O)c2cc(NS(=O)(=O)c3ccc(F)cc3)ccc2O[C@H]1CN(C)Cc1ccc(Oc2ccccc2)cc1	inactive
C[C@H]1CN([C@@H](C)CO)C(=O)Cc2cc(NC(=O)Cc3ccccc3)ccc2O[C@H]1CN(C)C(=O)Nc1cccc2ccccc12	inactive
C[C@@H]1CN([C@H](C)CO)C(=O)c2cc(NC(=O)Nc3ccccc3)ccc2O[C@@H]1CN(C)C(=O)Nc1cccc2ccccc12	active
C[C@H](CO)N1C[C@H](C)[C@@H](CN(C)CC2CCCCC2)OCCCC[C@H](C)Oc2ccc(NC(=O)Nc3cccc4ccccc34)cc2C1=O	inactive
O=C(C[C@H]1CC[C@H]2[C@@H](COC[C@@H](O)CN2S(=O)(=O)c2ccc(Cl)cc2)O1)NCC1CCCCC1	inactive
C[C@H]1CN([C@@H](C)CO)C(=O)Cc2cc(NC(=O)Nc3ccccc3)ccc2O[C@@H]1CN(C)Cc1ccc(C(F)(F)F)cc1	active
CC(C)(Sc1cc(C(C)(C)C)c(O)c(C(C)(C)C)c1)Sc1cc(C(C)(C)C)c(O)c(C(C)(C)C)c1 [listing 1 of 2 here]	inactive
Cc1noc(C)c1S(=O)(=O)N(C)C[C@H]1Oc2ccc(NC(=O)Nc3ccc4c(c3)OCO4)cc2CC(=O)N([C@H](C)CO)C[C@@H]1C	inactive
C[C@@H]1CN([C@@H](C)CO)C(=O)c2cc(NC(=O)Nc3ccccc3)ccc2O[C@@H](C)CCCCO[C@@H]1CN(C)C(=O)Cc1ccccc1	inactive
Cc1ccc(S(=O)(=O)N[C@@H](Cc2ccccc2)C(=O)NCCn2cc(CCC(=O)NO)nn2)cc1	inactive
COc1ccc2c3c([nH]c2c1)[C@@H](CO)N(Cc1ccc(cc1)Cl)C[C@]13CCN(CCc2ccccc2)CC1	active
C[C@H]1CN([C@@H](C)CO)C(=O)c2cccc(NC(=O)Nc3ccc4c(c3)OCO4)c2O[C@H]1CN(C)Cc1ccc(C(F)(F)F)cc1	inactive
Nc1ccc(NC(=O)CCN2CCOCC2)cc1	inactive
C[C@H]1CCCCO[C@@H](CN(C)Cc2ccccc2)[C@@H](C)CN([C@@H](C)CO)C(=O)c2cc(NC(=O)Nc3ccc(F)cc3)ccc2O1	active
C[N+](C)(C)CCCCCC[N+](C)(C)C.[Br-].[Br-]	inactive
C[C@@H]1CN([C@H](C)CO)C(=O)Cc2cc(NC(=O)Cc3ccccc3)ccc2O[C@H]1CN(C)Cc1ccc(Cl)c(Cl)c1	inactive
COc1ccc(S(=O)(=O)Nc2ccc3c(c2)C(=O)N([C@@H](C)CO)C[C@H](C)[C@H](CN(C)C(=O)NC2CCCCC2)OCCCC[C@H](C)O3)cc1	inactive
COc1ccc(CN(C)C[C@@H]2OCCCC[C@H](C)Oc3ccc(NC(=O)Nc4cccc5ccccc45)cc3C(=O)N([C@@H](C)CO)C[C@@H]2C)cc1	active

SMILES	cytotoxicity call
Cc1noc(C)c1S(=O)(=O)N(C)C[C@@H]1OCCCC[C@H](C)Oc2ccc(NS(C)(=O)=O)cc2C(=O)N([C@H](C)CO)C[C@@H]1C	inactive
C[C@H](CO)N1C[C@H](C)[C@@H](CN(C)S(=O)(=O)c2cccs2)Oc2ccc(NS(=O)(=O)c3ccc(F)cc3)cc2C1=O	inactive
O=C(C[C@H]1CC[C@@H](NC(=O)c2cccnc2)[C@@H](CO)O1)NCCN1CCCCC1	inactive
Cc1noc(C)c1NC(=O)Nc1ccc2c(c1)C(=O)N([C@H](C)CO)C[C@@H](C)[C@H](CN(C)Cc1ccc(-c3ccccc3)cc1)O2	inactive
COc1ccc(NC(=O)Nc2ccc3c(c2)C(=O)N([C@@H](C)CO)C[C@H](C)[C@H](CN(C)Cc2ccc(C(F)(F)F)cc2)OCCCC[C@@H](C)O3)cc1	inactive
C[C@@H]1CN([C@@H](C)CO)C(=O)Cc2cc(NS(=O)(=O)c3cccs3)ccc2O[C@@H]1CN(C)Cc1ccc(Cl)c(Cl)c1	inactive
C[C@@H]1CCCCO[C@@H](CN(C)C(=O)Cc2ccccc2)[C@@H](C)CN([C@H](C)CO)C(=O)c2cc(NC(=O)Cc3ccccc3)ccc2O1	inactive
C[C@H]1CN([C@@H](C)CO)C(=O)c2cc(NC(=O)Nc3cccc4ccccc34)ccc2O[C@@H]1CN(C)Cc1ccc(-c2ccccc2)cc1	active
CC(C)(Sc1cc(C(C)(C)C)c(O)c(C(C)(C)C)c1)Sc1cc(C(C)(C)C)c(O)c(C(C)(C)C)c1 [listing 2 of 2 here]	inactive
C[C@H](CO)N1C[C@H](C)[C@@H](CN(C)Cc2ccc(Oc3ccccc3)cc2)Oc2ccc(NS(=O)(=O)c3ccc(Cl)cc3)cc2C1=O	inactive
C[C@@H]1CCCCO[C@@H](CN(C)S(=O)(=O)c2cn(C)cn2)[C@H](C)CN([C@@H](C)CO)C(=O)c2cc(NS(=O)(=O)c3ccc(F)cc3)ccc2O1	inactive
COc1ccc(NC(=O)Nc2cccc3c2O[C@H](CN(C)C(=O)Nc2ccc(C(F)(F)F)cc2)[C@@H](C)CN([C@@H](C)CO)C3=O)cc1	inactive
Cc1ccc(S(=O)(=O)N(C)C[C@H]2Oc3ncc(-c4ccncc4)cc3C(=O)N([C@H](C)CO)C[C@H]2C)cc1	inactive
C[C@@H]1CCCCO[C@H](CN(C)C(=O)Cc2ccccc2)[C@@H](C)CN([C@@H](C)CO)C(=O)c2cc(NC(=O)Nc3ccc(C(F)(F)F)cc3)ccc2O1	inactive
COc1ccc(S(=O)(=O)N(C)C[C@H]2Oc3ccc(NC(=O)CCN4CCOCC4)cc3C(=O)N([C@H](C)CO)C[C@H]2C)cc1	inactive
COc1ccccc1-c1cccc(-c2nc(C(=O)NCc3ccncc3)cc3c2[C@@H](CCO)N([S@@](=O)C(C)(C)C)C3)c1	inactive
C[C@H](CO)N1C[C@H](C)[C@H](CN(C)S(=O)(=O)c2ccccc2)OCCCC[C@H](C)Oc2ccc(NC(=O)NC3CCCCC3)cc2C1=O	inactive
O=C1CN(S(=O)(=O)Cc2ccccc2)C[C@@H]2[C@H](c3ccc(C#Cc4ccc(F)cc4)cc3)[C@H](CO)N12	active
COc1ccc(NC(=O)Nc2ccc3c(c2)C(=O)N([C@H](C)CO)C[C@H](C)[C@@H](CN(C)Cc2ccc(C(F)(F)F)cc2)O3)cc1	inactive
